Results reported in article PMC5540273 (PLoS ONE, 2017).

Tests used:
Conditions in all cases: concentration: 1 μM, replicates: in singlicate; n = 1
MTOR = test system: MTOR
MUSK = test system: MUSK
MYLK2 = test system: MYLK2
MYLK4 = test system: MYLK4
MYLK = test system: MYLK
MYO3A = test system: MYO3A
MYO3B = test system: MYO3B
NDR1 = test system: T1, NDR1
T1 construct: gene STK38

NDR2 = test system: NDR2
NEK10 = test system: NEK10
NEK11 = test system: NEK11
NEK1 = test system: NEK1
NEK2 = test system: NEK2
NEK3 = test system: NEK3
NEK4 = test system: NEK4
NEK5 = test system: NEK5
NEK6 = test system: NEK6
NEK7 = test system: NEK7
NEK9 = test system: NEK9
NIK = test system: T2, NIK
T2 construct: gene MAP3K14
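Also: KINOMEscan kinase panel screen.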

Row | Compound | %Inh (MTOR) | %Inh (MUSK) | %Inh (MYLK2) | %Inh (MYLK4) | %Inh (MYLK) | %Inh (MYO3A) | %Inh (MYO3B) | %Inh (NDR1) | %Inh (NDR2) | %Inh (NEK10) | %Inh (NEK11) | %Inh (NEK1) | %Inh (NEK2) | %Inh (NEK3) | %Inh (NEK4) | %Inh (NEK5) | %Inh (NEK6) | %Inh (NEK7) | %Inh (NEK9) | %Inh (NIK)
1 | O=C(Nc1n[nH]c2nc(-c3ccc(O)cc3)ccc12)C1CC1 [SB-710363] | 0% | 0% | 79% | 31% | 35% | 62% | 9% | 0% | 4% | 0% | 0% | 0% | 3% | 17% | 2% | 0% | 0% | 12% | 0% | 2%
2 | Cl.c1ccc(-c2ccc3c(Nc4ccc5[nH]ncc5c4)ccnc3c2)nc1 [GW440137] | 7% | 7% | 5% | 11% | 26% | 36% | 0% | 8% | 10% | 1% | 0% | 0% | 0% | 11% | 0% | 13% | 0% | 0% | 7% | 10%
3 | COc1cccc(-c2ccc3c(NC(=O)C4CC4)n[nH]c3n2)c1 [SB-710903] | 20% | 0% | 78% | 6% | 11% | 45% | 0% | 10% | 16% | 20% | 36% | 0% | 0% | 18% | 0% | 6% | 0% | 0% | 0% | 0%
4 | O=c1[nH]cc(-c2ccc(N3CCOCC3)cc2)c2sc(-c3cn[nH]c3)cc12 [GSK2276055] | 8% | 0% | 3% | 48% | 18% | 53% | 0% | 30% | 29% | 0% | 0% | 19% | 19% | 16% | 0% | 0% | 0% | 39% | 53% | 17%
5 | Cc1ccc(S(=O)(=O)Nc2ccc(Nc3nccc(Nc4cccc5[nH]ncc45)n3)cc2)cc1 [GSK581271] | 5% | 12% | 17% | 50% | 0% | 9% | 0% | 0% | 0% | 3% | 27% | 0% | 4% | 0% | 20% | 5% | 0% | 0% | 11% | 0%
6 | O=C(Nc1cccc(-c2nn3ccccc3c2-c2ccnc(Nc3cccc(F)c3)n2)c1)c1c(F)ccc(F)c1Cl [GSK357952] | 0% | 11% | 10% | 0% | 5% | 0% | 0% | 41% | 0% | 44% | 6% | 0% | 20% | 0% | 6% | 0% | 0% | 6% | 19% | 36%
7 | COc1cccc(NC(=O)NC2CCN(c3ccnc(Nc4cc(OC)c(OC)c(OC)c4)n3)C2)c1 (stereo not shown) [GSK1379763] | 7% | 5% | 0% | 0% | 17% | 12% | 0% | 0% | 0% | 15% | 0% | 65% | 21% | 33% | 5% | 100% | 16% | 52% | 40% | 6%
8 | COC(=O)Nc1nc2cc(Oc3ccc(NC(=O)Nc4cc(C(F)(F)F)ccc4F)cn3)ccc2[nH]1.Cl.Cl [GW681170] | 2% | 99.4% | 0% | 0% | 16% | 21% | 0% | 20% | 14% | 7% | 34% | 0% | 0% | 0% | 0% | 0% | 0% | 0% | 35% | 26%
9 | CSc1cccc2c(-c3ccncn3)c(-c3ccc(F)cc3)nn12 [GW514786] | 24% | 7% | 0% | 0% | 23% | 13% | 0% | 13% | 12% | 2% | 0% | 0% | 0% | 0% | 15% | 7% | 0% | 0% | 1% | 14%
10 | O=C(Nc1cccc(-c2nn3ccccc3c2-c2ccnc(Nc3cccc(C(F)(F)F)c3)n2)c1)c1c(F)cccc1F [GSK292658] | 0% | 10% | 0% | 0% | 0% | 0% | 0% | 0% | 0% | 0% | 0% | 0% | 8% | 0% | 0% | 0% | 0% | 4% | 16% | 0%
11 | Oc1cc(Nc2ccnc3cc(I)ccc23)ccc1F [GW552771] | 11% | 5% | 0% | 1% | 17% | 0% | 0% | 0% | 0% | 9% | 0% | 0% | 0% | 1% | 38% | 0% | 0% | 0% | 0% | 0%
12 | CCn1c(-c2nonc2N)nc2c(C#CC(C)(C)O)nc(OC[C@H](N)c3ccccc3)cc21 [GSK943949] | 20% | 0% | 0% | 0% | 12% | 0% | 0% | 34% | 2% | 34% | 0% | 0% | 0% | 3% | 0% | 0% | 14% | 0% | 0% | 72%
13 | Cc1ccc(C(=O)N2CC[C@@H](O)C2)cc1-n1c(C)cc(OCc2ccc(F)cc2F)c(Br)c1=O | 45% | 9% | 0% | 0% | 0% | 0% | 0% | 26% | 0% | 0% | 0% | 0% | 0% | 31% | 0% | 0% | 0% | 0% | 0% | 0%
14 | COc1ccc(CNC(=O)NC2CCN(c3ccnc(Nc4ccc(F)cc4)n3)CC2)cc1 [GSK1379788] | 18% | 0% | 0% | 5% | 5% | 40% | 0% | 7% | 16% | 3% | 2% | 0% | 0% | 12% | 0% | 13% | 0% | 0% | 0% | 12%
15 | COc1cccc(C(=O)Nc2cccc(Oc3ccc4nc(NC(=O)C5CC5)cn4n3)c2)c1 | 0% | 0% | 0% | 0% | 33% | 14% | 0% | 19% | 10% | 0% | 0% | 16% | 8% | 19% | 0% | 23% | 5% | 0% | 0% | 0%
16 | c1ccc(Oc2ccc(Nc3ccnc4cc(-c5ccc(CNCCN6CCOCC6)o5)ccc34)cc2)nc1 [GW567145] | 23% | 1% | 0% | 0% | 0% | 24% | 0% | 16% | 40% | 0% | 45% | 0% | 0% | 0% | 0% | 0% | 0% | 0% | 13% | 28%
17 | Nc1ncc(-c2cccnc2)c2scc(-c3ccc4c(c3)CCN4C(=O)Cc3ccccc3)c12 [GSK683281] | 0% | 39% | 32% | 11% | 33% | 17% | 6% | 29% | 0% | 14% | 44% | 0% | 70% | 1% | 17% | 22% | 8% | 19% | 28% | 4%
18 | COc1cc(Nc2ncc3c(C)nc(-c4cc5ccccc5[nH]4)n3n2)cc(OC)c1OC [GW869516] | 14% | 47% | 0% | 39% | 0% | 0% | 0% | 10% | 0% | 0% | 86% | 16% | 70% | 89% | 41% | 99% | 99.6% | 99.7% | 90% | 0%
19 | Cn1cc(-c2[nH]c3cc(NC(=O)[C@H](N)C4CCCCC4)cc4c3c2C=NNC4=O)cn1 | 17% | 12% | 47% | 98.7% | 24% | 5% | 0% | 93.1% | 75% | 54% | 89% | 70% | 21% | 32% | 0% | 54% | 2% | 0% | 11% | 3%
20 | CC(=O)N1CCN(c2ccc(Nc3nccc(-c4sc(C(C)C)nc4-c4cccc(NS(=O)(=O)c5cccc(Cl)c5)c4)n3)cn2)CC1 [GSK1660437] | 3% | 14% | 0% | 0% | 7% | 12% | 49% | 14% | 0% | 0% | 90% | 0% | 42% | 0% | 6% | 2% | 32% | 73% | 85% | 17%
